Sampled rows, rich in hits. Any-hit rate of the full collection: about 2.3%.
CHO-K1 Ca PAM – counter-screen for M1 PAMs: effect in parental CHO-K1 cells | ATP EC20, Fluo-8 calcium fluorescence; 0% at ATP EC20, 100% at ATP max | AID 602247 | hit rate 0.02% among 360,000 | activation, % at 3 µM;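 active = activation above the run cutoff, the mean activation of all test compounds plus 3 SD, cut at about 40% in these data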;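 also: peak over basal fluorescence ratio in a 140 s read after ATP addition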
CHO-K1 Ca antag – M1 antagonist counterscreen hit in parental CHO-K1 cells. ATP-induced calcium, Fluo-8 fluorescence. inhibition, % at 3 µM. hit rate 0.6% among 360,000;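 active = inhibition above a per-plate cutoff, the plate's mean sample inhibition plus 3 SD, cut at about 24% in these data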;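 also: 0% = DMSO plus EC80 ATP and 100% = DMSO alone without ATP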
M1 PAM – human CHRM1 positive allosteric modulation; P11229; CHO-K1 hM1, Fluo-8 calcium fluorescence, ACh EC20; 0% = ACh EC20, 100% = maximal ACh; activation, % at 3 µM; hit rate 0.088% among 360,000; AID 588819; in the data active = activation above about 19%, passing the limit was not always enough
Target sequence (P11229 whole entry, looked up): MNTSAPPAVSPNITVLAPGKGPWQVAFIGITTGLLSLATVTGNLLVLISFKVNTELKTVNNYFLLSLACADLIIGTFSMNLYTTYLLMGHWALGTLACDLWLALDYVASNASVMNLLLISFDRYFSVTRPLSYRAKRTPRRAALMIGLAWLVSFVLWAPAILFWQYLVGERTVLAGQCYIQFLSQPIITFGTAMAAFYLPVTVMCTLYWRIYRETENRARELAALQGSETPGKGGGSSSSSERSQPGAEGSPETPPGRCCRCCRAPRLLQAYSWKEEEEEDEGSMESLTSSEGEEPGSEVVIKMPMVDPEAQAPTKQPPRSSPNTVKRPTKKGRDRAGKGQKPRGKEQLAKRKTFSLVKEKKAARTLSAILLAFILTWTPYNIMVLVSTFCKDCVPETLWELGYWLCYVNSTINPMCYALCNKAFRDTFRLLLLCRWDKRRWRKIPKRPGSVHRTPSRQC
CHO-K1 Ca ag – counter-screen for M1 agonists: effect in parental CHO-K1 cells. Fluo-8 calcium fluorescence; scaled to maximal ATP response, vehicle zero. activation, % at 3 µM. hit rate 0.48% among 360,000; in the data active = activation above about 15%;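 also: untransfected CHO-K1 host cells lacking M1 receptor as counterscreen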
CHRM1 agonist – agonists of human M1 muscarinic receptor; P11229; CHO-K1 hM1, Fluo-8 calcium fluorescence, agonist mode; 0% DMSO, 100% acetylcholine EC100; activation, % at 3 µM; hit rate 0.33% among 360,000; AID 588814;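 active = activation above the run's mean compound activation plus 3 SD, cut at about 16% in these data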;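 also: peak over basal fluorescence ratio within a 140 s kinetic read after compound addition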
CHRM1 antagonist – blocks human M1 muscarinic receptor; P11229; CHO-K1 hM1, Fluo-8 calcium fluorescence, ACh EC80 antagonist; inhibition, % at 3 µM; hit rate 1.3% among 360,000; AID 588852;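 active = percent inhibition above its own plate's cutoff, namely the mean of that plate's compound wells plus 3 SD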;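 also: peak over basal fluorescence ratio during 140 s after agonist addition; 0% = ACh EC80 plus DMSO and 100% = DMSO alone without agonist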
* hit, by the source's call; ! = not confirmed by another sample.

SMILES | CHO-K1 Ca PAM | CHO-K1 Ca antag | M1 PAM | CHO-K1 Ca ag | CHRM1 agonist | CHRM1 antagonist
c1ccc(-c2nn3c(C4CCCCC4)nnc3s2)cc1 | -7 | 25* | 3 | -1 | 1 | -2
CC(C)(C)c1ccc(C(=O)N2CCC(=O)N(C(COCc3ccccc3)Cc3ccccc3)CC2)cc1 (stereo not drawn) | -13 | -1 | -22 | 2 | -5 | 33*
COc1ccc2ccccc2c1CNC(C)c1ccccc1 (stereo not drawn) | -12 | 4 | 19 | 1 | -1 | -23
O=C1c2cccc3c(O)ccc(c23)C(=O)N1Cc1ccco1 | -4 | 26* | -23 | 65* | 68* | 30*
Cn1nc(C(F)(F)F)c(-c2ccc(Br)cc2)c1NC(=O)Nc1ccc(F)cc1F | -21 | 20 | -9 | 9 | 4 | 38*
O=C(NC(Nc1nc2ccc([N+](=O)[O-])cc2s1)(C(F)(F)F)C(F)(F)F)c1cccnc1 | 13 | 24* | -5 | 9 | 5 | 23
N#C/C(=N\Nc1ccccc1)C(N)=S | 3 | 18 | 16 | 6 | 6 | -12
COc1ccc(CCNCCC(c2ccccc2)c2ccccc2)cc1OC | 4 | 10 | -24 | 2 | -3 | 30
CCCCc1nc2c(C)c(N)cnc2n1Cc1cccc([N+](=O)[O-])c1 | 3 | -1 | -9 | 0 | -9 | 13
CC(C)CNC(=O)c1cc(S(=O)(=O)N2CCOCC2)ccc1N1CCCC1 | 12 | -2 | -2 | 0 | -3 | 12
Cc1ccc(N2C(=N)/C(=C3/Nc4ccccc4S3)C(c3ccccc3)C2=O)cc1 (stereo not drawn) | -10 | 14 | 10 | 0 | -3 | -5
C(=C\c1ccccc1)/CN1CCN(C(c2ccnc3ccccc23)c2nnnn2C2CCCCC2)CC1 (stereo not drawn) | 15 | -20 | -26 | 0 | -7 | 17
COc1nc(-c2ccccc2)ccc1-c1noc(C)n1 | 1 | 28* | 6 | 0 | -5 | 3
CC(=O)c1cc2c(cc1NC(=O)c1ccco1)OCCO2 | -11 | 25* | -9 | 0 | -5 | 17
CCC(C)[C@H]1CN=C(N)N1CCc1cccc2ccccc12 (stereo partly drawn) | -5 | -5 | -28 | 0 | -14 | 38*
Cc1cccc(/C=N/NC(=O)c2cc(C3CC3)nc3ccccc23)n1 | -13 | 26* | 19 | 0 | 6 | -12
COc1ccccc1NC(=O)CN1CCCCCC1 | -1 | 7 | 6 | 0 | -10 | -7
COc1ccc(N(CC(=O)N/N=C/c2ccccc2OC)S(=O)(=O)c2ccccc2)cc1 | 13 | -13 | 2 | 2 | -5 | -11
COc1cccc(NC(=S)NC(=O)Cc2ccc(Cl)cc2)c1 | 23 | 6 | 8 | 23* | 37* | 7
CCc1nc2ccc(C(=O)NCCCN(C)C)cn2c1N(C)CCCc1ccccc1 | 21 | -1 | -12 | 3 | -7 | 10
Cc1csc(C(C)N(C)C(=O)c2ccc(OC3CCN(Cc4ccccn4)CC3)cc2)n1 (stereo not drawn) | 6 | -12 | 3 | 2 | -6 | -3
COc1ccc(-c2noc(CCC(=O)N3CCN(c4ccccc4F)CC3)n2)cc1 | 14 | -11 | 6 | 1 | -6 | -13
CC(C)c1c(C(=O)N/N=C/c2ccc(C(F)(F)F)cc2)nnn1-c1nonc1N | 36 | -20 | 21 | 12 | 21* | -18
CCOc1ccccc1CNS(=O)(=O)c1ccc(-c2cnc(C3CC3)o2)cc1 | -15 | 14 | -15 | 13 | 3 | 36*
CC(NC(=O)Nc1ccc(Cl)cc1)c1ccccc1 (stereo not drawn) | 5 | 1 | 2 | 29* | 1 | -10
SMILES | CHO-K1 Ca PAM | CHO-K1 Ca antag | M1 PAM | CHO-K1 Ca ag | CHRM1 agonist | CHRM1 antagonist
C/C(=N\NC(=O)C(c1ccccc1)c1ccccc1)c1ccc(O)cc1 | 20 | -13 | 31* | 1 | 2 | -39
CCOC(=O)C(=CNc1ccc(OC)cc1[N+](=O)[O-])C(=O)OCC | 10 | -13 | 15 | 0 | -1 | -14
COc1ccc(S(=O)(=O)Nc2ccc(N3CCOCC3)cc2)cc1 | -12 | 11 | 11 | 1 | 1 | -5
CC1=C(C(=O)N(C(C)C)C(C)C)CC(CC(=O)NCc2cccs2)C(=O)N1CCC1=CCCCC1 (stereo not drawn) | 20 | -3 | -2 | 2 | -4 | -2
COc1cc2sc3ccc(C#CC4(O)CCCCC4)cc3c(=O)c2cc1OC | 8 | -8 | -9 | 0 | -10 | 8
Cc1ccc(CNC(=O)C2CCC(=O)N(Cc3ccccc3F)C2)s1 (stereo not drawn) | 9 | -5 | 7 | 0 | -2 | -11
O=C(c1cc(COc2ccc3ncccc3c2)on1)N1CCCC(O)C1 (stereo not drawn) | 10 | -3 | -1 | 11 | -1 | 2
Cn1nc(CC(=O)NCc2ccc(C(F)(F)F)cc2)c2ccccc2c1=O | 1 | 4 | -3 | 8 | 5 | 10
CCC(C)C(NC(=O)C1CCC(C)CC1)C(=O)NCc1ccccn1 (stereo not drawn) | 19 | -2 | 14 | 0 | -3 | -21
C#CCN(C[C@H]1[C@H](OC(=O)NCc2ccccc2)[C@H](OC(=O)NCc2ccccc2)C[C@@H](C(=O)OC)[C@H]1C(=O)OC)S(=O)(=O)c1ccc(C)cc1 | -7 | 38* | 10 | 0 | 1 | -4
COc1cc(C(=O)Nc2ccc(S(=O)(=O)N3CCOCC3)cc2)c([N+](=O)[O-])cc1OC | 5 | -7 | 3 | 0 | -13 | -9
CCCCn1nnnc1C(CC)N1CCN(C/C=C/c2ccccc2)CC1 (stereo not drawn) | -11 | 10 | 8 | 2 | -5 | -28
COc1cc(OC)c(OC)cc1CCC(C)NCCC(c1ccccc1)c1ccccc1 (stereo not drawn) | -4 | 14 | -35 | 5 | -9 | 74*
O=C(/C=C/c1cccc(Cl)c1)NCc1ccccc1 | 6 | -10 | -10 | -1 | -6 | 41*
CCOC(=O)C1CCCN(C(=O)CCCn2nnnc2CN2CCC(C)CC2)C1 (stereo not drawn) | 2 | -12 | 0 | 1 | 22* | -8
O=C1N/C(=C/c2ccc(N3CCCC3)cc2)C(=O)N1c1ccccc1 | 19 | -7 | 7 | 2 | -1 | -13
CCN(CC)CCNC(=O)c1ccc(NC(=O)c2cn(-c3ccccc3)nc2-c2cccs2)cc1 | 25 | -4 | -28 | 2 | -9 | 61*
Cc1[nH]nc(SCC(=O)N(C)c2ccccc2)c1[N+](=O)[O-] | -10 | -5 | 2 | 1 | -1 | 7
CCCCc1ccc(N/C(N)=N/c2nc(C)cc(C)n2)cc1 | -28 | 46* | -28 | 42* | 35* | 83*
CC(C)NC(=O)c1ccc2c(=O)n(C3CCCC3)c(=S)[nH]c2c1 | 3 | 4 | 9 | 0 | -4 | -7

Source: PubChem BioAssay (The Scripps Research Institute Molecular Screening Center)
